The list is not random: actives were taken first. Their share in the collection is about 7.4%.
Shh pathway inh: Sonic Hedgehog pathway inhibition | Shh-LIGHT2 Gli-luciferase reporter, 30 h | 22,000 compounds, 2.1% hits | inhibition, % (test concentration not listed);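 active = mean inhibition across valid replicates above about 65%, limit read from the data; inconclusive = mean under the limit, yet half or more replicates past it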;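 note: pathway switched on by Shh-conditioned medium diluted 1 in 25 in low serum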
MITF inh: MITF inhibition | TRPM1 promoter luciferase, luminescence, 24 h | inhibition, % (no concentration beside the values) | 37,000 compounds, 0.28% hits; in the data active = inhibition above about 85%; inconclusive = no clear call, values can overlap the other calls; inactive = below about 68%;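 note: human melanocyte line stably carrying TRPM1 promoter luciferase reporter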
PD-1 reversal: activators reversing PD-1 mediated T-cell inhibition. primary human CD4 T cells, PD-L1 beads, CellTiter-Glo 96 h. activation, % (no concentration beside the values). 29,000 tested, under 10 active. AID 2316; call rule not given here;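 note: 0% = median vehicle wells and 100% = positive control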
NOMO-1 viab: STK33 inhibitor candidate reducing NOMO-1 cell viability. NOMO-1 AML viability, CellTiter-Glo luminescence, 72 h. inhibition, % (concentration not given with the values). 37,000 compounds, 7.5% hits. AID 2330; in the data active = inhibition above about 80%; inconclusive = no clear call, values can overlap the other calls
YB-1 expression: YB-1 expression inhibition; U2OS, qRT-PCR YB-1 vs CDIP delta delta Cp, 16 h; stronger effect = higher value; zero = DMSO, each unit about twofold; delta delta Cp (YB-1 minus CDIP) (test concentration not listed); 30,000 compounds, 0.37% hits; AID 434959;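 active = delta delta Cp rounded down to an integer at or above 3, about 3 SD of DMSO wells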;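 note: higher means less YB-1 transcript or more CDIP transcript relative to DMSO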
* hit, by the source's call; ? = inconclusive; . = no result given.

SMILES	Shh pathway inh	MITF inh	PD-1 reversal	NOMO-1 viab	YB-1 expression
C[C@H](CO)N1C[C@H](C)[C@@H](CN(C)Cc2ccc(C(F)(F)F)cc2)Oc2c(NC(=O)Nc3ccc4c(c3)OCO4)cccc2C1=O	3.6	21.2	-2.9	104.6*	-0.37
C[C@H]1CN([C@@H](C)CO)C(=O)c2cccc(NC(=O)c3nc4ccccc4s3)c2O[C@@H]1CN(C)Cc1ccc(C(F)(F)F)cc1	7.6	29.3	.	68.9	-0.212
Cc1cc(C2(c3cc(C)c(N)c(C)c3)CCCCC2)cc(C)c1N	.	25.2	-1.2	122.2*	-0.433
C[C@@H]1CCCCO[C@@H](CN(C)C(=O)Nc2cccc3ccccc23)[C@@H](C)CN([C@H](C)CO)C(=O)c2cc(NS(=O)(=O)c3ccccc3)ccc2O1	21.0	28.8	-3.0	55.4	0.336
Nc1nc(SCC(=O)c2ccc(Cl)cc2Cl)n[nH]1	.	-30.5	-2.8	8.6	.
C[C@H]1CN([C@@H](C)CO)C(=O)c2cccc(N(C)C)c2O[C@H]1CN(C)Cc1ccc(C(=O)Nc2ccccc2N)cc1	.	12.2	-0.9	126.5*	-0.197
C[C@H](CO)N1C[C@H](C)[C@H](CN(C)Cc2ccc(Cl)c(Cl)c2)Oc2ccc(NC(=O)Nc3ccc(C(F)(F)F)cc3)cc2CC1=O	-14.5	-3.2	1.0	123.7*	-0.0376
COc1ccc(CC(=O)NN2CCN(c3ccccc3)CC2)cc1	-19.8	-19.8	-0.3	27.7	0.188
COc1ccc(NC(=O)Nc2cccc3c2O[C@H](CN(C)Cc2ccc4c(c2)OCO4)[C@H](C)CN([C@H](C)CO)C3=O)cc1	-0.9	-41.0	-0.1	-0.1	0.193
COc1cc(/C=C/C(=O)N2CCC=CC2=O)cc(OC)c1OC	84.1*	62.4	.	118.9*	0.0976
Cc1cccc(OCC(=O)Nc2ccccc2C(=O)NC2CCCCC2)c1	.	-19.5	.	6.9	.
C[C@H](CO)N1C[C@H](C)[C@H](CN(C)C(=O)Nc2ccc(C(F)(F)F)cc2)Oc2c(NS(=O)(=O)c3ccc(F)cc3)cccc2C1=O	15.5	29.6	-3.8	84.2*	0.465
O=C1CCC(=O)N1CNc1cc(C(F)(F)F)cc(C(F)(F)F)c1	-50.0	-38.6	-0.5	30.6	0.343
Cc1cc(C(=O)Nc2cccc3c2O[C@@H](CN(C)Cc2ccc(Oc4ccccc4)cc2)[C@H](C)CN([C@H](C)CO)C3=O)n(C)n1	69.2*	42.1	-2.7	89.3*	-0.21
COc1cccc(C(=O)/C=c2\[nH]c(=O)/c(=C\c3cccs3)s2)c1	-1.5	-26.6	-4.9	104.3*	-0.519
COc1ccc(/C=C/C(=O)CC(=O)/C=C/c2cccc(O)c2OC)cc1O	69.5*	36.2	.	114.7*	-0.518
C[C@@H]1CN([C@H](C)CO)C(=O)c2cccc(NC(=O)C3CCCCC3)c2O[C@@H]1CN(C)Cc1ccc(Cl)c(Cl)c1	31.3	5.5	-4.3	53.0	0.0191
O=C(CN1CCCCC1)Nc1sc2c(c1C(=O)Nc1ccc(Cl)cc1)CCC2	.	39.4	.	9.3	.
COc1ccc(CNC(=O)Nc2ncc([N+](=O)[O-])s2)cc1	49.4	87.4*	6.2	39.3	-0.43
Cc1ccc(S(=O)(=O)Nc2ccc3c(c2)CC(=O)N([C@H](C)CO)C[C@H](C)[C@H](CN(C)Cc2ccc(-c4ccccc4)cc2)O3)cc1	.	-6.0	.	83.9*	0.027
Cc1cc(C)c2c(n1)sc1c(SCC(=O)c3ccc(Br)cc3)ncnc12	.	-16.0	0.6	21.3	-0.126
Cc1ccc2oc(-c3ccc(Cl)c(NC(=O)COc4ccc(Br)cc4)c3)nc2c1	.	-7.8	.	56.1	.
Cc1nc(C2C(=O)c3ccc(O)c(O)c3OC2C(F)(F)F)cs1 (configuration not stated)	-1.6	23.2	0.8	107.0*	-0.0147
Nc1ncnc2c1cnn2-c1ccccc1	-13.6	-7.9	-1.2	1.6	3.88*
C[C@H](CO)N1C[C@H](C)[C@H](CN(C)Cc2ccc(C(=O)Nc3ccccc3N)cc2)Oc2ccc(NC(=O)CCC(F)(F)F)cc2CC1=O	.	24.5	-6.7	140.9*	-0.503
SMILES	Shh pathway inh	MITF inh	PD-1 reversal	NOMO-1 viab	YB-1 expression
Nc1cc(=O)nc(SCC(=O)NCc2ccccc2)n1-c1ccccc1	-5.0	15.3	-0.4	8.8	-0.178
O=C1C=CC(=O)c2c(O)c(Cl)c(Cl)c(O)c21	44.4	60.4	-40.8	98.0*	-0.426
COc1cc(OC)c(C2=NOC(C(=O)NCc3ccco3)C2)cc1Cl (configuration not stated)	.	15.3	1.2	128.7*	.
COc1ccc(S(=O)(=O)Nc2ccc3c(c2)CC(=O)N([C@H](C)CO)C[C@@H](C)[C@H](CN(C)Cc2ccccc2)O3)cc1	22.8	-10.9	1.6	-10.2	0.129
C[C@@H]1CN([C@H](C)CO)C(=O)c2cccc(NC(=O)CCCCCC(=O)Nc3ccccc3N)c2O[C@@H]1CN(C)Cc1ccc(-c2ccccc2)cc1	.	4.2	-0.2	125.5*	0.0216
COc1ccc(OC)c(NC(=O)NCc2cnn(C)c2)c1	.	-22.3	1.7	6.9	.
Cc1cc(C(=O)SCc2ccccc2)nn1Cc1c(Cl)cccc1Cl	-22.5	-1.4	-1.7	32.2	0.209
O=C1c2ccccc2C(=O)N1CCC12CC3CC(CC(C3)C1)C2	.	-0.5	1.2	24.1	1.04
C[C@@H]1O[C@@H](O[C@@H]2CC[C@@]3(C)C(CC[C@]4(C)C3CC=C3[C@@H]5CC(C)(C)CC[C@]5(C(=O)O[C@@H]5O[C@H](CO)[C@@H](O)[C@H](O)[C@H]5O)CC[C@]34C)[C@]2(C)CO)[C@H](O)[C@H](O[C@@H]2OC[C@@H](O)[C@H](O)[C@H]2O)[C@H]1O (some centres not stated)	-25.2	5.1	0.6	10.1	-0.442
CC[C@]1(O)C[C@H]2CN(CCc3c([nH]c4ccccc34)[C@@](C(=O)OC)(c3cc4c(cc3OC)N(C=O)[C@H]3[C@@](O)(C(=O)OC)[C@H](OC(C)=O)[C@@]5(CC)C=CCN6CC[C@]43[C@@H]65)C2)C1	70.8*	38.0	-5.7	94.2*	0.312
Cc1ccc(C(=O)Nc2cc3ccccc3oc2=O)cc1	19.2	72.3	0.2	138.7*	0.411
O[C@H]1[C@H]2c3cc4c(cc3CN3CCC(=C[C@@H]1O)[C@H]23)OCO4	83.1*	62.4	-6.2	142.0*	0.0701
C[C@H]1CC[C@@H]2[C@@H](C(=O)c3c(O)c([C@]4(O)CC[C@@H](O)[C@H]5O[C@H]54)c[nH]c3=O)[C@@H](C)C=C[C@H]2C1	95.9*	74.3	-21.7	121.1*	-0.357
CC12CCC(CC(=O)c3ccccc3)(CC1)CC2	.	-37.2	-0.9	43.4	0.736
O=C(Nc1cc(C(F)(F)F)cc(C(F)(F)F)c1)C(=S)N1CCCCC1	13.9	5.0	2.1	34.5	0.454

Screening results: PubChem BioAssay, Broad Institute
